# Screening data as filed in PubChem.
# ATXN2 expr inh = inhibitors of ATXN2 expression. HEK-293 ATXN2-luciferase reporter, luminescence, 24 h. actives 0.72% (n = 360,000). Potency, µM (titrated, usually from 57 µM), actives largely listed as inhibitors; further: nearly all actives have a fitted effect of over 55% in size
#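 qHTS (up to 57 uM final) was run with 24 h compound exposure of reporter cells at 37 °C. Each well was multiplexed: SteadyGlo luminescence measured ATXN2-luciferase expression after a fluorogenic Gly-Phe-AFC viability readout (25 uM final).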
# HepG2 viability = counter-screen for TGF-b inhibitors: cytotoxicity in HepG2 cells | HepG2 CAGA-GFP viability, ATP luminescence, 18 h | Potency, µM (highest dose often 46.1 µM), most hits filed as cytotoxic | actives 0.76% (n = 410,000) | AID 588856
#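 HepG2 CAGA-GFP cells (1000/well, DMEM with 1% FBS) received compound, then TGF-beta at 500 pg/mL final, and were incubated 18 hours at 37 degrees C. Viability was read by CellTiter-Glo luminescence. Media-only wells were set as complete cell-killing and DMSO as no toxicity.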
# ATXN viability = viability counter-screen for ATXN expression inhibitors; S2 cells (HEK-293 line with an ATXN2-luciferase reporter) viability, CellTiter-Fluor protease fluorescence, 24 h; Potency, µM (highest dose often 56.7 µM), actives largely listed as cytotoxic; actives 0.49% (n = 400,000); AID 651635; further: nearly all actives have a fitted effect of over 40% in size
# TDP1 cell CPT = DT40-hTDP1 cell growth loss with CPT; Potency, µM (doses to about 46.2 µM), actives largely listed as inhibitors; AID 686979; chicken DT40 Tdp1-/-;hTDP1 cells + 20 nM CPT, ATP luminescence, 48 h; actives 12% (n = 420,000); further: nearly all actives have a fitted effect of over 55% in size
#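 Chicken DT40 Tdp1-/- cells stably complemented with human TDP1 were seeded at 400 cells/well in medium containing 20 nM camptothecin, exposed to pin-transferred compounds, and grown at 37 °C for at least 48 hr. Viability was read as ATP luminescence.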
# TGFb inhibitor = inhibitors of TGF-b signaling | HepG2 CAGA-GFP TGF-b/SMAD3 reporter, GFP fluorescence, 18 h; TGF-beta stimulated, 500 pg/mL final | Potency, µM (doses to about 46.1 µM), most hits filed as inhibitors | actives 1.2% (n = 410,000) | AID 588855; further: nearly all actives have a fitted effect of over 65% in size
#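 Using HEPG2 CAGA-GFP reporter cells at 1000 cells/well, we pinned test compounds, stimulated with recombinant TGF-beta (500 pg/mL final) and measured total well GFP after 18 h.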
# TDP1 cell noCPT = qHTS for Inhibitors of human tyrosyl-DNA phosphodiesterase 1 (TDP1): qHTS in cells in absence of CPT; actives 15% (n = 420,000); DT40 Tdp1-/- hTDP1 cells, no CPT, ATP luminescence, 48 h; Potency, µM (doses to about 46.2 µM), most hits filed as inhibitors; AID 686978, 2013; further: nearly all actives have a fitted effect of over 55% in size
#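 Readout: luminescence from CellTiter-Glo after 30 min in the dark at RT. Cells: DT40 Tdp1-/- with stable hTDP1, 400/well. Exposure: compounds alone, ≥48 hr, 37 °C.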
# Numbers stand for hits; . = inactive; ? = inconclusive; / = not tested or not shown; ! = not active in a repeat. In the library only some 17% were active in any assay of this set; here they are far more common. The call rests on the fitted dose curve; in most records, active means well fitted curve in the direction sought with a large enough effect; inconclusive means small, poorly fitted or top-dose-only effect, or another doubt; inactive means no such curve, though single readings can be large; an effect the other way counts as inactive or inconclusive.
SMILES,ATXN2 expr inh,HepG2 viability,ATXN viability,TDP1 cell CPT,TGFb inhibitor,TDP1 cell noCPT
Cc1ccc(Cl)c(OC(=O)c2ccc(N3CCOCC3)c([N+](=O)[O-])c2)c1,.,.,.,.,.,.
Cc1ccc(C(C)C)c(OCc2ccc(C(=O)N/N=C/c3ccc(O)c(O)c3)cc2)c1,?,.,.,2.3µM,?,2.1µM
COc1ccc(O)c(C(=O)C2c3ccccc3C(=O)N2c2ccc(C)cc2)c1 (stereo unspecified),.,.,.,.,.,.
O=C(Cc1ccsc1-c1ccccc1)NO,.,.,?,26µM,.,21µM
COc1ccc(NC(=O)c2cc(-c3ccco3)nc3ccccc23)cn1,.,.,.,?,.,20.6µM
CSc1cccc(NC(=O)N2CCc3ccc(NC(=O)c4ccccn4)cc3C2)c1,/,.,?,?,?,13µM
COc1ccc(NC(=O)Cc2csc(NC(=O)Nc3ccccc3OC)n2)c(OC)c1,.,.,?,?,.,13µM
CCO/C(=C/c1sc2ccc(OC)cc2[n+]1CCCS(=O)(=O)[O-])CC,/,.,/,.,.,.
O=C(CSc1nnc(C2CC2)n1Cc1ccccc1)N1CCNC1=O,.,.,.,.,.,.
COc1ccccc1NC(=S)N(Cc1cccs1)C1CCCC1,.,.,.,?,?,6.51µM
CN1C[C@@H]2[C@@H]3C(=O)N(Cc4ccccc4)C(=O)[C@@H]3[C@](C)(C1=O)N2C(=O)c1ccc(C(C)(C)C)cc1,.,.,.,?,.,.
O=[N+]([O-])c1ccc2c(c1)C=C/C2=C\c1ccc(C=S)cc1,/,.,/,?,.,11.2µM
COc1ccc(NC(=O)CC(=O)Nc2ccc(OC)cc2OC)c(OC)c1,.,.,.,.,.,.
Cc1ccc(NC(=O)CSc2nc(NS(=O)(=O)c3ccccc3)cc(=O)[nH]2)cc1,.,.,?,.,.,.
COC(=O)c1c(C)[nH]c(C(=O)CSc2ncnc3sc(-c4ccccc4)cc23)c1C,.,4µM,.,18µM,.,16µM
COC(=O)c1c(NC(=O)c2nc3nc(C)cc(C(F)F)n3n2)sc2c1CCC2,.,.,.,?,.,16µM
Cc1nc(C(F)(F)F)c(C(=O)O)cc1-c1nc(-c2ccccc2)cs1,/,.,.,.,.,.
CCc1ccc(NC(=O)[C@H](C)NC(=O)C2CCN(C(=O)[C@@H](N)Cc3ccccc3)CC2)cc1,.,.,?,?,.,16µM
COc1ccccc1-c1sc2cc3c(cc2c1-c1ccc2c(c1)OCO2)OCO3,.,.,.,?,.,?
CCOc1ccc(NC(=O)CSc2nccn(-c3ccc4c(c3)OCCO4)c2=O)cc1,.,.,?,.,.,15µM
Nc1[nH]c(C(=O)c2ccccc2)c(-c2ccc(Br)cc2)c1C(=O)NCCc1c[nH]c2ccccc12,?,/,22.4µM,?,/,18.4µM
CN(C)c1ccc(-c2ccc(CCO)cc2)cc1,/,.,/,.,.,.
COc1ccc(N2CCN(CC(O)COc3c(OC)cccc3OC)CC2)cc1 (stereo unspecified),.,.,.,.,.,?
COc1ccc(NC(=O)c2cnn(-c3ccc(F)cc3F)c2C2CCN(C(=O)OC(C)(C)C)CC2)cc1Cl,/,.,/,?,?,18µM
Cc1cc(C)c2c(=O)n3c(nc2c1)C(CC(C)C)NC(=O)c1cccnc1-3 (stereo unspecified),.,.,?,?,?,23µM
SMILES,ATXN2 expr inh,HepG2 viability,ATXN viability,TDP1 cell CPT,TGFb inhibitor,TDP1 cell noCPT
CCC(Cn1nnc2ccccc2c1=O)NC(=O)Nc1cccc(C)c1C (stereo unspecified),/,.,/,.,.,.
CN1C(=O)C2(C(C#N)=C(N)N(c3cc(Cl)cc(Cl)c3)C3=C2C(=O)CC(C)(C)C3)c2ccccc21 (stereo unspecified),.,.,.,20.6µM,.,?
CCOC(=O)N1CCN(C(=O)C[C@@H]2C[C@@]3(C(=O)OC)CC(C)(C)CC=C3N(Cc3cccc4ccccc34)C2=O)CC1,/,/,/,16µM,/,18µM
COC(=O)[C@@]12C[C@@H](CC(=O)N3CCN(C(=O)c4ccco4)CC3)C(=O)N(Cc3cccc4ccccc34)C1=CCC(C)(C)C2,/,/,/,?,/,18µM
CCOC(=O)c1ccccc1NC(=O)CN1C(=O)CC(c2ccco2)Sc2ccccc21 (stereo unspecified),.,.,?,/,.,/
Cc1cc(C)n(-c2nc3ccccc3nc2Nc2ccc(Cl)cc2Cl)n1,/,.,/,.,.,.
CCCCN(CC)C(=O)CSc1nc2n[nH]c(C)c2c(=N)n1-c1cccc(OC)c1,/,.,/,23.1µM,4.47µM,9.2µM
C[n+]1c2n(c3ccccc31)N=C(c1ccccc1)CS2,?,.,.,2.3µM,?,2.3µM
Cc1ccc(-c2c(C)n3c4c(=O)n(C)c(=O)n(C)c4nc3n2CCCO)cc1,25µM,.,28µM,/,?,/
COc1cc(-c2cc(OC)c3c(C)oc(C)c3c(=O)c2)ccc1OC(=O)c1ccccc1Cl,/,.,/,5.8µM,?,4.6µM
COc1cc(CC(=O)Nc2nc(C)cs2)cc(OC)c1OC,.,.,.,12µM,.,21µM
COc1ccc(C(CNC(=O)c2cccc(S(=O)(=O)Nc3ccc(F)cc3)c2)N2CCCC2)cc1 (stereo unspecified),.,.,.,?,.,?
C[C@H]1CN=C(N(C)C)N1CC1CCCCC1,.,.,.,.,.,?
CC(C)=CCCC(C)CN1CCC(n2nccc2NC(=O)c2ccc3c(c2)OCO3)CC1 (stereo unspecified),.,.,.,?,?,?
N#Cc1c(F)cccc1NCc1cccnc1,.,.,.,.,.,.
CN1CCN(c2ncc3nc(-c4cn(C)c5ccccc45)c(=O)n(C[C@H]4CCCO4)c3n2)CC1,/,/,/,21µM,/,?
C=CCNS(=O)(=O)c1ccc2nsnc2c1,.,.,.,.,.,.
CC(=O)N1CCN(C(=O)c2[nH]c(C(F)(F)F)nc2-c2ccccc2)CC1,.,.,.,.,?,.
OCCNc1nc(-c2cccnc2)nc2ccccc12,.,.,.,.,.,.
COc1cccc(NC(=O)C2CC2)c1,.,.,.,5.8µM,.,.
